Compounds with a hit are over-represented: about 3.6% of the library has one in this group of screens.
TGFb SMAD3 inh: TGF-b pathway inhibition; HepG2 CAGA-GFP TGF-b/SMAD3 reporter, GFP fluorescence, 18 h; TGF-beta stimulated, 500 pg/mL final; actives 1.2% (n = 410,000); Potency, µM (titrated, usually from 46.1 µM), inactives show top-dose activity, negative = inhibition, most hits filed as inhibitors; AID 588855; also: % is scaled to controls: 0 for no effect and ±100 for the full control effect; nearly all actives have a fitted effect of over 65% in size
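HEPG2 CAGA-GFP, 1000 cells/well; 2 h settle, 37 C; cpd via pin tool; TGF-b 500 pg/mL final; 18 h, 37 C; GFP imaging ex488/em500-530; %Activity normalised to -TGF-b and +DMSO controls; CRC fit, curve class.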
HepG2 tox: kills HepG2 cells in TGF-b inhibitor counter-screen; HepG2 CAGA-GFP viability, ATP luminescence, 18 h; Potency, µM (highest dose often 46.1 µM), inactives show top-dose activity change, negative = cytotoxicity, usual class: cytotoxic; actives 0.76% (n = 410,000); AID 588856
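HepG2 CAGA-GFP cells (1000/well, DMEM with 1% FBS) received compound, then TGF-beta at 500 pg/mL final, and were incubated 18 hours at 37 degrees C. Viability was read by CellTiter-Glo luminescence. Media-only wells were set as complete cell-killing and DMSO as no toxicity.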
Nrf2 inh: blocks Nrf2 signaling; actives 2.1% (n = 360,000); Potency, µM (series often up to 46 µM), for inactives: at the highest dose activity change, negative = inhibition, actives largely listed as inhibitors; A549 ARE-Fluc reporter, luciferase luminescence, 18-24 h; also: % is scaled to controls: 0 for no effect and ±100 for the full control effect; nearly all actives have a fitted effect of over 60% in size
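Concentration-response testing used A549 ARE_Fluc cells at 5000 cells/well. Following an 18-24 h compound incubation, viability was read by fluorescence (Ex 405/Em 525) and luciferase output by luminescence.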
Nrf2 ARE act: Nrf2 pathway activation; AREc32 ARE-luciferase reporter (MCF7-derived line), luminescence, 24 h; Potency, µM (titrated, usually from 46.1 µM), inactives show top-dose activation, most hits filed as activators; actives 0.31% (n = 410,000); AID 624171; also: % of control where 0% means no effect; nearly all actives have a fitted effect of over 65% in size
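Steps: seed AREc32_Fluc cells (1000/well, 5% FBS OPTI-MEM); incubate overnight at 37 deg C; add 23 nL compound; incubate 24 hr; add Steady-Glo; hold 30 min RT; read luminescence.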
A549 viability: counter-screen for Nrf2 inhibitors: cytotoxicity in A549 cells | AID 504648 | actives 0.16% (n = 390,000) | Potency, µM (titrated, usually from 46 µM), without a hit: top-dose activity change, negative = cytotoxicity, usual class: inhibitors | A549 ARE-Fluc cells, CellTiter-Fluor viability, 18-24 h; also: % is scaled to controls: 0 for no effect and ±100 for the full control effect
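Cytotoxicity counterscreen: CellTiter-Fluor fluorescence was measured in A549 ARE_Fluc cells after 18-24 h of compound exposure in a concentration series. The subsequent BugLite luminescent read reports ARE-luciferase activity.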
* = called active by the depositor; ? = inconclusive; · = no result given; ! = repeats disagree; [ ] = dose if it differs, or a comment. Calls follow the shape of the dose curve; as a rule, active = well fitted curve in the direction sought with a large enough effect; inconclusive = small, poorly fitted or top-dose-only effect, or another doubt; inactive = no such curve, though single readings can be large; an effect the other way counts as inactive or inconclusive. Potency is read from the fitted curve at half-maximal effect.

SMILES	TGFb SMAD3 inh	HepG2 tox	Nrf2 inh	Nrf2 ARE act	A549 viability
COc1cccc(/C=N/c2nc3ccccc3n2C)c1O	4%	1%	3%	0%	-1%
Cc1cccc(C)c1NC(=O)CN1CCN(C(=O)CNC(=O)Cc2cccc3ccccc23)CC1	-20%	-34%	·	0%	·
Cc1nc2ccccc2n1/N=C/c1ccc([N+](=O)[O-])o1	11µM*	-106%	21µM*	0%	?
CC(=O)c1ccc(NC(=O)Cn2c(=O)nc(-c3ccccc3)c3cc(Cl)ccc32)cc1	5%	-2%	·	0%	-15%
NS(=O)(=O)c1ccc(NC(=S)NC(=O)/C=C/c2cccs2)cc1	16%	2%	5%	2%	-5%
COc1ccc(CNCCC(c2ccccc2)c2ccc3c(c2)OCO3)cc1 (configuration not stated)	22µM*	-98%	?	-4%	3%
Cc1ccc(C(=O)NC(=S)NNC(=O)c2ccccc2)cc1	-30%	-33%	?	0%	-17%
O=C1C(Cl)=C(NC(=O)c2ccccc2)C(=O)C(Cl)=C1NC(=O)c1ccccc1	11µM*	-31%	?	-3%	?
CCc1nn2c(=O)cc(COC(=O)c3ccc(SC)cc3OC)nc2s1	-1%	5%	-8%	0%	-3%
Cn1cc(C(=O)CCl)c2ccccc21	13µM*	16µM*	1%	?	2%
COC(=O)c1ccc(N=C2S/C(=C\c3cc(C)n(-c4cccnc4)c3C)C(=O)N2C)cc1	4%	-1%	26µM*	0%	?
COc1ccc(Cn2nnnc2CN(Cc2cc3cccc(C)c3[nH]c2=O)C2CCCC2)cc1	?	0%	?	4%	-15%
CCOP(=O)(OCC)C(Nc1cccc([N+](=O)[O-])c1)c1ccccc1 (configuration not stated)	8%	-1%	-6%	0%	0%
Cc1cc(-c2ccc(S(=O)(=O)Nc3ccc(Cl)cc3C)cc2)on1	13µM*	-31%	21µM*	0%	-9%
COc1cc2[nH]c3c(OC)ncnc3c2cc1OC	?	-4%	30%	5%	0%
CC(C)CN(CC(C)C)C(=S)Nc1ccc(Cl)cc1	?	7%	26µM*	6%	-22%
CCC(=O)NC(c1cccs1)c1cc([N+](=O)[O-])c2cccnc2c1O (configuration not stated)	?	-47%	?	0%	?
COc1ccc(CN(C(=O)CSc2nnc(-c3ccccc3F)o2)c2ccc(F)cc2)cc1	-17%	-18%	21µM*	-1%	-6%
CCOC(=O)/C=C1\CN(Cc2cc(OC)c(OC)c(OC)c2)S(=O)(=O)c2ccc(C(F)(F)F)cc21	8.9µM*	-15%	21µM*	2%	0%
COc1ccc(OCC(=O)N(Cc2cccs2)c2ccc(OC)cc2)cc1	-28%	-10%	?	3%	-1%
COc1cccc(C(=O)Nc2cc(C(=O)NCc3ccc(C)cc3)ccc2N2CCC3(CC2)CC(c2ccccc2)=NO3)c1	1%	0%	-7%	0%	-1%
O=C(CSc1ncc(-c2ccc(F)cc2)n1Cc1ccco1)Nc1ccc2c(c1)OCO2	?	-31%	?	2%	-11%
O=C(NCCNCCO)C1(C(F)(F)F)CC(CCc2ccccc2)CCCO1 (configuration not stated)	4µM*	-22%	-1%	·	4%
COc1ccc(NC(=O)C2CCN(S(=O)(=O)c3ccccc3)CC2)cc1	118%	4%	-12%	-1%	-6%
Cc1nc(NCc2ccccn2)c2ccccc2n1	-23%	2%	6.5µM*	-1%	-2%
SMILES	TGFb SMAD3 inh	HepG2 tox	Nrf2 inh	Nrf2 ARE act	A549 viability
CS(=O)(=O)c1ccc2nc(NC(=O)c3cccs3)sc2c1	-22%	10µM*	·	-2%	-4%
COc1ccc(OC)c(Nc2c3c(nc4ccccc24)CCC3)c1	11µM*!	-14%	-3%	0%	-16%
CC/C(=N\NC(=O)OC)c1ccc(OC(F)F)cc1	3%	10µM*	10%	-1%	5%
COc1cc2ncc(S(=O)(=O)c3ccccc3)c(N3CCCC(C)C3)c2cc1OC (configuration not stated)	?	-47%	23µM*	-5%	?
COc1cc(CNC(=O)C2CCCCN2S(=O)(=O)c2ccc(F)cc2)cc(OC)c1OC (configuration not stated)	-22%	-8%	-10%	0%	0%
CC(/C=N/n1cnnc1)=C\c1ccco1	-4%	-47%	12%	11µM*	-1%
COc1cc2c(O)c3c(c(-c4ccc5c(c4)OCO5)c2cc1OC)C(=O)OC3	?	-34%	?	6%	18µM*
COc1ccc(CCNC(=O)C(=O)NCc2ccccc2)cc1OC	-19%	-13%	-4%	1%	-19%
c1coc(CNc2ncnc3c2[nH]c2ccccc23)c1	-26%	-53%	16µM*	·	-3%
CC1CN(S(=O)(=O)c2ccc(C(=O)Nc3nccs3)cc2)CC(C)O1 (configuration not stated)	-29%	-7%	?	-1%	-5%
O=C(C[C@H]1C/C=C\CC[C@H](Cc2ccc(F)cc2)C(=O)O[C@@H](c2ccccc2)CNC1=O)N[C@H](CO)Cc1ccccc1	?	-66%	-2%	3%	-18%
CN1C(=O)C(C)(C)c2cc(S(=O)(=O)NCc3ccc(C(=O)Nc4ccc(Cl)cc4)cc3)ccc21	4µM*	-28%	18µM*	5%	-15%
COc1ncnc2c1N[C@@](C)(O)c1c(F)c(F)c(F)c(F)c1S2	-5%	0%	-6%	2%	-1%
CCn1c(SC(C)C(=O)NCC2CCCO2)nc2ccccc21 (configuration not stated)	3%	-1%	2%	0%	4%
C[C@H](O)[C@@H]1C(=O)N2CCc3ccc(-c4ccccc4)cc3[C@@H]2C[C@@H]1N(C)C(=O)NC1CCCCC1	?	-1%	0%	5%	11%
O=C(CCNc1ccc(F)cc1)c1cccc([N+](=O)[O-])c1	?	-40%	1%	?	-10%[1.84 µM]
CCC(=O)NC(c1cc(Cl)c2cccnc2c1O)c1cccn1C (configuration not stated)	·	·	26µM*	·	-11%

Screening results deposited in PubChem BioAssay by National Center for Advancing Translational Sciences (NCATS).
